{"source": "PubChem BioAssay", "note": "Unmarked numbers belong to inactive results. Calls of active or inactive are those of the source.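 The calls were made as follows: active = inhibition of the reporter signal at or above 50%; inactive = inhibition below 50%.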"}
{"assay": "inhibitors of poly I:C-induced TLR3 signaling, primary screen, cell-based, poly I:C stimulus, luciferase, 10K MLSCN set (AID 602277)", "conditions": "HEK293-TLR3 RL24 IRF3 luciferase reporter, at 10 µM, hits give high values"}
{"smiles": "CN1CCN(C2=Nc3cc(Cl)ccc3Nc3ccccc32)CC1", "inhibition": "60.3% (active)"}
{"smiles": "CCN(CC)CCNC(=O)c1ccc(N)cc1", "inhibition": "3.63%"}
{"smiles": "CN(C)CCCN1c2ccccc2CCc2ccccc21", "inhibition": "5.17%"}
{"smiles": "CC1(C)S[C@@H]2[C@H](NC(=O)[C@H](N)c3ccccc3)C(=O)N2[C@H]1C(=O)O", "inhibition": "28.7%"}
{"smiles": "Fc1ccc(C(c2ccc(F)cc2)N2CCN(C/C=C/c3ccccc3)CC2)cc1", "inhibition": "42.4%"}
{"smiles": "NC(N)=Nc1nc(CSCC/C(N)=N/S(N)(=O)=O)cs1", "inhibition": "42.5%"}
{"smiles": "COc1ccc(-c2coc3cc(O)cc(O)c3c2=O)cc1", "inhibition": "-200%"}
{"smiles": "COc1cc2nc(N3CCN(C(=O)C4CCCO4)CC3)nc(N)c2cc1OC", "note": "(configuration not stated)", "inhibition": "30.2%"}
{"smiles": "Nc1nc2c(ncn2COCCO)c(=O)[nH]1", "inhibition": "26.2%"}
{"smiles": "Cc1nnc(NS(=O)(=O)c2ccc(N)cc2)s1", "inhibition": "-8.79%"}
{"smiles": "CC(=O)O[C@@]12CO[C@@H]1C[C@H](O)[C@@]1(C)C(=O)[C@H](O)C3=C(C)[C@@H](OC(=O)[C@H](O)[C@@H](NC(=O)OC(C)(C)C)c4ccccc4)C[C@](O)([C@@H](OC(=O)c4ccccc4)[C@H]21)C3(C)C", "inhibition": "38.9%"}
{"smiles": "CC[C@H]1CN2CCc3cc(OC)c(OC)cc3[C@@H]2C[C@@H]1C[C@H]1NCCc2cc(OC)c(OC)cc21", "inhibition": "103% (active)"}
{"smiles": "CC1=NS(=O)(=O)c2cc(Cl)ccc2N1", "inhibition": "41.7%"}
{"smiles": "O=C(NCC1CCCCN1)c1cc(OCC(F)(F)F)ccc1OCC(F)(F)F", "note": "(configuration not stated)", "inhibition": "50.6% (active)"}
{"smiles": "CC[C@]1(O)C[C@@H]2CN(CCc3c([nH]c4ccccc34)[C@@](C(=O)OC)(c3cc4c(cc3OC)N(C)[C@H]3[C@@](O)(C(=O)OC)[C@H](OC(C)=O)[C@]5(CC)C=CCN6CC[C@]43[C@@H]65)C2)C1", "inhibition": "90.5% (active)"}
{"smiles": "COc1ccc([C@@H]2Sc3ccccc3N(CCN(C)C)C(=O)[C@@H]2OC(C)=O)cc1", "inhibition": "35.5%"}
{"smiles": "O=C(CCCN1CCC(O)(c2ccc(Cl)cc2)CC1)c1ccc(F)cc1", "inhibition": "-5.69%"}
